# Data from PubChem BioAssay (Tox21).
# “And” between values parts separate entries of the source, which are not always exact repeats. Equal values may be shown once. Inconclusive results are not listed. A call without a number means that no potency is given here. Some structures have more than one record in an assay (separate samples or runs), and their calls can disagree. The source made the active and inactive calls. Unless noted, calls come from the whole dose curve; as a rule, active = well fitted curve in the direction sought with a large enough effect in the repeat runs; inconclusive = weak or mixed curves; inactive = no such curve, though single readings can be large; an effect the other way counts as inactive or inconclusive.
# Experiments:
# [1] = target: Acetylcholinesterase (Homo sapiens) (UniProt P22303); test: Acetylcholinesterase (AChE) small molecule antagonists: enzyme-based qHTS assay (AID 1347397; calls by dose curve; note: nearly all actives have a fitted effect of over 55% in size; note: potency is the fitted concentration of half-maximal effect); details: Potency: AChE enzyme activity inhibition
# Chain of Acetylcholinesterase (Homo sapiens) (P22303 whole entry, looked up): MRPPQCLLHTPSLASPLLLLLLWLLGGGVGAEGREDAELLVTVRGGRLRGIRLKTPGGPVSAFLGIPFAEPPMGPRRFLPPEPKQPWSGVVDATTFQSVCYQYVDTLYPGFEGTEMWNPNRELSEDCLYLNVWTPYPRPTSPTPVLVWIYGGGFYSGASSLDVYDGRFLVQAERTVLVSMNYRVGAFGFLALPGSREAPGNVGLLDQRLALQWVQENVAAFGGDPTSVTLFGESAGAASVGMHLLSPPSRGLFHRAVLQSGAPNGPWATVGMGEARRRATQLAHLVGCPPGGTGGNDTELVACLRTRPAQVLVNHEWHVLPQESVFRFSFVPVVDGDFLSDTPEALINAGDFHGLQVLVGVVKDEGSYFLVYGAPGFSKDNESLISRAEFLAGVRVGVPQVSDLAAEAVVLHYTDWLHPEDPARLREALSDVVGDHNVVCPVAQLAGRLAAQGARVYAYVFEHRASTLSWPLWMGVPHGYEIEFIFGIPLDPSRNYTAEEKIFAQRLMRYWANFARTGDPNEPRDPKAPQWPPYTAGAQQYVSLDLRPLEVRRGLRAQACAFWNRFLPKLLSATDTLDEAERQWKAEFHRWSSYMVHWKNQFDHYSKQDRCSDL
# How it was run: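 In this quantitative HTS, compounds from the Tox21 10K collection were preincubated 30 min at ambient temperature with recombinant human AChE dispensed at 50 mU/mL. Hydrolysis of acetylthiocholine was then followed for 10 min by DTNB colour development.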
# [2] = target: Acetylcholinesterase (Homo sapiens) (UniProt P22303); test: Acetylcholinesterase (AChE) small molecule antagonists: fluorescence cell-based qHTS assay (AID 1347398; calls by dose curve; note: nearly all actives have a fitted effect of over 50% in size; note: potency is the fitted concentration of half-maximal effect); details: Potency: AChE activity
# How it was run: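 Cells (SH-SY5Y) attached overnight, were dosed with compound or DMSO vehicle for 30 min at 37 C, and then incubated 40 min at room temperature with acetylthiocholine and Thiolite Green; green fluorescence indexed AChE activity.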
# [3] = target: Acetylcholinesterase (Homo sapiens) (UniProt P22303); test: Acetylcholinesterase (AChE) small molecule antagonists: enzyme-based qHTS assay with human liver microsomes (AID 1347399; calls by dose curve; note: nearly all actives have a fitted effect of over 60% in size); details: Potency: qHTS inhibition
# How it was run: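 Recombinant human AChE (50 mU/mL in the enzyme mix) and human liver microsomes (0.25 mg/mL final) were preincubated with compound and NADPH (0.25 mg/mL final) for 30 min at 37 C. Acetylthiocholine/DTNB was then added; thiocholine was read colorimetrically after 10 min at room temperature.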
# [4] = target: Cytochrome P450 2D6 (Homo sapiens) (UniProt P10635); test: Cytochrome P450 Family 2 Subfamily D Member 6 (CYP2D6) small molecule antagonists: luciferase reporter qHTS assay (AID 1671196); note: nearly all actives have a fitted effect of over 50% in size; note: potency is the fitted concentration of half-maximal effect
# Chain of Cytochrome P450 2D6 (Homo sapiens) (P10635 whole entry, looked up): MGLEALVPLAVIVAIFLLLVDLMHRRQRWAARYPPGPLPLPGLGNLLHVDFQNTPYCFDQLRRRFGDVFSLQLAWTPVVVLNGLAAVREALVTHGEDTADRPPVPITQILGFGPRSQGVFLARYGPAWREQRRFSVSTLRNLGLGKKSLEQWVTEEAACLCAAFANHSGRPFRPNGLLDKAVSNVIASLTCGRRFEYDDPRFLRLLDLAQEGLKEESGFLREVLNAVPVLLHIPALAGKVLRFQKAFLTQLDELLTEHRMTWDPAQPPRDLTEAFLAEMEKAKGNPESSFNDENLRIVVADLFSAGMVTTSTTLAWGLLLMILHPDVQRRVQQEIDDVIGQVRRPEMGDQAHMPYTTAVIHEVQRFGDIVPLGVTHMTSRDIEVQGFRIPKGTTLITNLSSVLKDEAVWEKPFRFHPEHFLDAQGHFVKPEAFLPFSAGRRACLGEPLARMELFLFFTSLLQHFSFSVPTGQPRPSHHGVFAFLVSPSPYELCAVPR
# How it was run: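 Room-temperature luminescent CYP2D6 activity assay: compound preincubated 10 min with enzyme–substrate mix, NADPH-initiated reaction 1 h, detection reagent 20 min before reading.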
# [5] = target: Cytochrome P450 2C19 (Homo sapiens) (UniProt P33261); test: Cytochrome P450 Family 2 Subfamily C Member 19 (CYP2C19) small molecule antagonists: luciferase reporter qHTS assay (AID 1671197); note: nearly all actives have a fitted effect of over 65% in size; note: potency is the fitted concentration of half-maximal effect
# Chain of Cytochrome P450 2C19 (Homo sapiens) (P33261 whole entry, looked up): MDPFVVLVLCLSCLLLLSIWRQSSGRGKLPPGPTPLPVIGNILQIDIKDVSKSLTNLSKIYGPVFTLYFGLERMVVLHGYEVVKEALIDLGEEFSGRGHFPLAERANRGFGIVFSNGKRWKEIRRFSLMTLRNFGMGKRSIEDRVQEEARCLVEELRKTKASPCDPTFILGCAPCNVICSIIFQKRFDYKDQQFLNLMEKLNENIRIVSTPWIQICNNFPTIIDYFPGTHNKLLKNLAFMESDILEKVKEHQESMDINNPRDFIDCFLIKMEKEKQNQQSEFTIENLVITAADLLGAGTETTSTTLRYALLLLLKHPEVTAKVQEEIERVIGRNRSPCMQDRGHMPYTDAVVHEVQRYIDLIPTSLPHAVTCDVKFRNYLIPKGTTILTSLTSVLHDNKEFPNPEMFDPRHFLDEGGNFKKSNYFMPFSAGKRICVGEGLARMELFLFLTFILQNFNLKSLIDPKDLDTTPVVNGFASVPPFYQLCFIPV
# How it was run: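 Luminescent readout of CYP2C19 activity: luciferin product detected 20 min after adding detection reagent. Before that, compound and enzyme-substrate mix preincubated 10 min at room temperature; NADPH-regenerating system started a 1 h, 37C reaction. Ketoconazole as positive control.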
# [6] = target: Cytochrome P450 2C9 (Homo sapiens) (UniProt P11712); test: Cytochrome P450 Family 2 Subfamily C Member 9 (CYP2C9) small molecule antagonists: luciferase reporter qHTS assay (AID 1671198); note: nearly all actives have a fitted effect of over 50% in size; note: potency is the fitted concentration of half-maximal effect
# Chain of Cytochrome P450 2C9 (Homo sapiens) (P11712 whole entry, looked up): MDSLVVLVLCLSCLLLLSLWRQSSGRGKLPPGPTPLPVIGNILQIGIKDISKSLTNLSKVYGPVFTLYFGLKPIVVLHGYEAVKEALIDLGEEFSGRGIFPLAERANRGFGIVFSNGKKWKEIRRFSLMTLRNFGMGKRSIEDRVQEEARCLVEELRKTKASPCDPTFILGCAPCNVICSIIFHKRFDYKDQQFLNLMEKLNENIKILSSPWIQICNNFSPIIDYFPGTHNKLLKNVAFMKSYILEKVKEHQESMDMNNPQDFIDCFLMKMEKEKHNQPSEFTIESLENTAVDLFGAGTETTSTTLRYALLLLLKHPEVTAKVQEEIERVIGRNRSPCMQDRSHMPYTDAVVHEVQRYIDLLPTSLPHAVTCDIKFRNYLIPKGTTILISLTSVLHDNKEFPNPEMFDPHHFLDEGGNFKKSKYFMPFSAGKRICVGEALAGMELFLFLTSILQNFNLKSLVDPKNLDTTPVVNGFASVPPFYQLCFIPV
# How it was run: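 P450-Glo proluciferin substrate with CYP2C9 enzyme; 10 min RT preincubation, then NADPH regeneration 1 h at 37C; luciferin detection reagent 20 min RT, luminescence in relative luminescence units.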
# [7] = target: Cytochrome P450 1A2 (Homo sapiens) (UniProt P05177); test: Cytochrome P450 Family 1 Subfamily A Member 2 (CYP1A2) small molecule antagonists: luciferase reporter qHTS assay (AID 1671199); note: nearly all actives have a fitted effect of over 50% in size; note: potency is the fitted concentration of half-maximal effect
# Chain of Cytochrome P450 1A2 (Homo sapiens) (P05177 whole entry, looked up): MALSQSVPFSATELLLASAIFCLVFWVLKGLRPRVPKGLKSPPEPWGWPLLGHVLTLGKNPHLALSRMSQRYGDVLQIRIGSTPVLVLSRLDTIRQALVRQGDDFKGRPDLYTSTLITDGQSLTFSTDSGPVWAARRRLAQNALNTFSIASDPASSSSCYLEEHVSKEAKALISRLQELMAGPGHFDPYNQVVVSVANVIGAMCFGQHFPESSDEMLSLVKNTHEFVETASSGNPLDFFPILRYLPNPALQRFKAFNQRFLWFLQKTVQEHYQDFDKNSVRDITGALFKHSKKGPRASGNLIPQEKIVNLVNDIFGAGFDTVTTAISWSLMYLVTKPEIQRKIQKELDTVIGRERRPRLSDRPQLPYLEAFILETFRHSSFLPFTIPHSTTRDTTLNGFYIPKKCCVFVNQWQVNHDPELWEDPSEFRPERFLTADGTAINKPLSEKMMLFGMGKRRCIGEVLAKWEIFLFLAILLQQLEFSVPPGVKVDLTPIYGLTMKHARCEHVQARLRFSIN
# How it was run: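 Room-temperature CYP1A2 reaction with proluciferin substrate: compounds added from DMSO, 10 min preincubation, NADPH regeneration for 1 h. Luciferin detection reagent then added; luminescence recorded as RLU.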
# [8] = target: Voltage-gated inwardly rectifying potassium channel KCNH2 (Homo sapiens) (UniProt Q12809); test: Human Ether-a-go-go-Related Gene (hERG) channel small molecule antagonists: fluorescence cell-based qHTS assay (AID 1671200); note: nearly all actives have a fitted effect of over 50% in size; note: potency is the fitted concentration of half-maximal effect
# Chain of Voltage-gated inwardly rectifying potassium channel KCNH2 (Homo sapiens) (Q12809 whole entry, looked up): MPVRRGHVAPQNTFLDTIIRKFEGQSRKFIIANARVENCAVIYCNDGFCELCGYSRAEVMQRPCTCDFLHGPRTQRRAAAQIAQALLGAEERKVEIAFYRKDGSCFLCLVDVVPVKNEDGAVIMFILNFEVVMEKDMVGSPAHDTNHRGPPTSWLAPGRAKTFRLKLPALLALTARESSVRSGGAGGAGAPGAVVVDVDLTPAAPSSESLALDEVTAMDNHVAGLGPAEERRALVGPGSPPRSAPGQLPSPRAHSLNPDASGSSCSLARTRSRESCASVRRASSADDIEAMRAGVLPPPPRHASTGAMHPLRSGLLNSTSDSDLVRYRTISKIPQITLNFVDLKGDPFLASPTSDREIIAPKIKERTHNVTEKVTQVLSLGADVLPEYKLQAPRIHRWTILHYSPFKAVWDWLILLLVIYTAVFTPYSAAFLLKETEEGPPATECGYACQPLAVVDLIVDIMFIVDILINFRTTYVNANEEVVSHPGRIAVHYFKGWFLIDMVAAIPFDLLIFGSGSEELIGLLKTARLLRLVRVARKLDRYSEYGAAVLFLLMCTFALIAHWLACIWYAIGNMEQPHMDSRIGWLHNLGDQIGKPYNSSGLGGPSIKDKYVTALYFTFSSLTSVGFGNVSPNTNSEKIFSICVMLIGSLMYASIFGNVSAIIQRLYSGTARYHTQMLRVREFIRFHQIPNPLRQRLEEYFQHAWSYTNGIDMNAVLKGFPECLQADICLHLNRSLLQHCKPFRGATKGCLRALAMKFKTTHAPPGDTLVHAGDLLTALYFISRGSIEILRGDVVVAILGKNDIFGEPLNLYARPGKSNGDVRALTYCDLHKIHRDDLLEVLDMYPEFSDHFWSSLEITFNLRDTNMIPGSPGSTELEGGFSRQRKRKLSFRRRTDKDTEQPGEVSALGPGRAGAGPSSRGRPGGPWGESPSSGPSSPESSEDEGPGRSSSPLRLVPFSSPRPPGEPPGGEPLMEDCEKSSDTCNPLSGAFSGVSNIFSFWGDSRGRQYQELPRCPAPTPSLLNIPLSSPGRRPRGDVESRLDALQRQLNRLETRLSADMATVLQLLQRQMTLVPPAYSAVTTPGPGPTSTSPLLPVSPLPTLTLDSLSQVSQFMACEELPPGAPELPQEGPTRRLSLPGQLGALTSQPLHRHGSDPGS
# How it was run: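 Cell line hERG-U2OS; dye FluxOR II, 1 h RT dark; Tl+ stimulus; ex 480/em 540 nm, read each second for 2 min.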
# [9] = target: Cytochrome P450 3A4 (Homo sapiens) (UniProt P08684); test: Cytochrome P450 Family 3 Subfamily A Member 4 (CYP3A4) small molecule antagonists: luciferase reporter qHTS assay (AID 1671201); note: nearly all actives have a fitted effect of over 50% in size; note: potency is the fitted concentration of half-maximal effect
# Chain of Cytochrome P450 3A4 (Homo sapiens) (P08684 whole entry, looked up): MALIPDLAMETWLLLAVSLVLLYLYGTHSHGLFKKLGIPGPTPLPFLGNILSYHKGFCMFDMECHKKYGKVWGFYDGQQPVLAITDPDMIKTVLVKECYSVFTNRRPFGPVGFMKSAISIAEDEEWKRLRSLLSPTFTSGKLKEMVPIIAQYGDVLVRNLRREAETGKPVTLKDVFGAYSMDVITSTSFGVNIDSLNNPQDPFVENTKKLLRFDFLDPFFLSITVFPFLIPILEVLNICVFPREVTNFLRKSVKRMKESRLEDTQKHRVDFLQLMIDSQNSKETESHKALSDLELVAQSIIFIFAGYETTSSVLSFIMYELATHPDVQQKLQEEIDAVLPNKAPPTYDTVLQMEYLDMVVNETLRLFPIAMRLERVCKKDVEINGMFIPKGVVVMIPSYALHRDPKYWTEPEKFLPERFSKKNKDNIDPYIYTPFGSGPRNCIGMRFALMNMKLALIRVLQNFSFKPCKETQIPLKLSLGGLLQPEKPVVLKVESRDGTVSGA
# How it was run: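 Room-temperature assay throughout: 10 min compound–enzyme/substrate preincubation, 1 h reaction after NADPH regeneration solution, 20 min detection. Luciferin formed from proluciferin substrate is quantified by luminescence.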
SMILES,Potency [1],Potency [2],Potency [3],Potency [4],Potency [5],Potency [6],Potency [7],Potency [8],Potency [9]
[O-][Cl+3]([O-])([O-])O,inactive,inactive,inactive,inactive,inactive,inactive,inactive,inactive,inactive
COc1ccc2c(c1OC)C(=O)O[C@@H]2[C@H]1c2cc3c(cc2CCN1C)OCO3,inactive,inactive,inactive,35.2 µM (active),3.95 µM (active),5.58 µM (active),31.4 µM (active),21.7 µM (active),
[F][Sn]([c]1ccccc1)([c]1ccccc1)[c]1ccccc1,inactive,inactive,inactive,2.83 µM (active),3.99 µM (active),2 µM (active),inactive,3.09 µM (active),
C#CC1(O)CCCCC1,inactive,inactive,inactive,inactive,inactive,inactive,inactive,inactive,inactive
COC(=O)N(OC)c1ccccc1COc1ccn(-c2ccc(Cl)cc2)n1,inactive,inactive,inactive,22.4 µM (active),0.283 µM (active),7.1 µM (active),1.12 µM (active),,
CCN(CC)CCc1c[nH]c2ccccc12,inactive,inactive,inactive,5.26 µM (active),inactive,inactive,52.6 µM (active),inactive,inactive
O=S1OCC2C(CO1)C1(Cl)C(Cl)=C(Cl)C2(Cl)C1(Cl)Cl (stereo not drawn),inactive,inactive,inactive,4 µM (active),3.18 µM (active) and 3.56 µM (active),35.6 µM (active) and 31.7 µM (active),inactive,21.9 µM (active) and 27.5 µM (active),283 nM (active) and 633 nM (active)
Nc1nc(N)nc(Cl)n1,inactive,inactive,inactive,inactive,inactive,inactive,inactive,inactive,inactive
c1cc[n+]2c(c1)-c1cccc[n+]1CC2,inactive,inactive,inactive,7.76 µM (active),9.77 µM (active),inactive,30.9 µM (active),inactive,
CCCCCCCCCCCCCCn1cc[n+](C)c1,50.4 µM (active) and 70.2 µM (active) and inactive,20.1 µM (active) and 31.4 µM (active) and inactive,inactive,1.13 µM (active) and 1.25 µM (active),40 µM (active) and 78.8 µM (active),11.3 µM (active),40 µM (active) and 62.6 µM (active),3.9 µM (active) and 6.84 µM (active) and inactive,40 µM (active)
Clc1ccc(C2(Cn3cncn3)OCCO2)c(Cl)c1,inactive,inactive,inactive,63.3 µM (active),3.17 µM (active),17.8 µM (active),28.3 µM (active),inactive,
C#CCC1=C(C)C(OC(=O)C2C(C=C(C)C)C2(C)C)CC1=O (stereo not drawn),inactive,inactive,inactive,39.7 µM (active),4.99 µM (active),12.5 µM (active),25 µM (active),43.4 µM (active),
Oc1ccc([C@H]2CNCc3c2ccc(O)c3O)cc1O,inactive,30.9 µM (active),inactive,34.7 µM (active),38.9 µM (active),13.8 µM (active),inactive,inactive,inactive
CC[C@H](C)[C@H]1O[C@]2(C=C[C@@H]1C)C[C@@H]1C[C@@H](C/C=C(\C)[C@@H](O[C@H]3C[C@H](OC)[C@@H](O[C@H]4C[C@H](OC)[C@@H](NC)[C@H](C)O4)[C@H](C)O3)[C@@H](C)/C=C/C=C3\CO[C@@H]4[C@H](O)C(C)=C[C@@H](C(=O)O1)[C@]34O)O2,inactive,inactive,inactive,63.3 µM (active),35.6 µM (active),35.6 µM (active),35.6 µM (active),inactive,1.59 µM (active)
CCC[CH2][Sn]([CH2]CCC)([CH2]CCC)[CH2]CCC,inactive,inactive,inactive,20 µM (active),35.6 µM (active),,,,
S=C=Nc1ccccc1,inactive,inactive,inactive,73.3 µM (active),36.7 µM (active),65.3 µM (active),32.7 µM (active),inactive,32.7 µM (active)
COC(=O)c1cc(Oc2ccc(Cl)cc2Cl)ccc1[N+](=O)[O-],inactive,inactive,inactive,22.4 µM (active),2.52 µM (active),7.1 µM (active),15.9 µM (active),17.4 µM (active),
ClCBr,inactive,inactive,inactive,inactive,inactive,inactive,inactive,inactive,inactive
CC1(C)C(C=C(Cl)Cl)C1C(=O)OC(C#N)c1ccc(F)c(Oc2ccccc2)c1 (stereo not drawn),inactive,inactive,inactive,28.3 µM (active),10 µM (active),3.17 µM (active),inactive,inactive,inactive
C=CC(=O)[O][Sn]([CH2]CCC)([CH2]CCC)[CH2]CCC,inactive,inactive,inactive,1.26 µM (active),0.894 µM (active),12.6 µM (active),,6.16 µM (active),25.2 µM (active)
N#CC(C#N)=NNc1cccc(Cl)c1,inactive,inactive,inactive,63.3 µM (active),,8.94 µM (active),8.94 µM (active),,
